Measured values taken from PubChem BioAssay (Tox21).
Results filed as inconclusive are left out. The source holds several records for some structures; these can differ, active in one and inactive in another. Active and inactive are the calls of the source. Calls come from the whole dose curve.
% is set by controls: 0 for no effect and ±100 for the full control effect; potency is the fitted concentration of half-maximal effect.

Assay: p53 small molecule agonists, cell-based qHTS assay with human liver microsomes: qHTS cell viability counter screen (AID 1963579); note: nearly all actives have a fitted effect of over 45% in size
Conditions: p53RE-bla HCT-116 viability, ATP luminescence, 16 h, HLM; series mostly up to 66 µM; activity change, negative = cytotoxicity: at the top concentration
Excerpt: National Center for Advancing Translational Sciences [NCATS]
Division of Preclinical Innovation [DPI]
U.S. Environmental Protection Agency [EPA]
National Institutes of Environmental Health Sciences [NIEHS]
National Toxicology Program [NTP]
U.S. Food and Drug Administration [FDA]
p53, a tumor suppressor protein, is activated following cellular insult, including DNA damage and other cellular stresses. The activation of p53 regulates cell fate by inducing DNA repair, cell cycle arrest, apoptosis, or cellular senescence. The activation of p53, therefore, is a good indicator of DNA damage and other cellular stresses. […] The activation of the reporter gene under culture conditions can be detected by fluorescence intensity. This cell line was used to screen the Tox21 10K compound library in the condition of presence of human liver microsomes and to identify agonists that activate the p53 signaling pathway after in vitro metabolic activation (Ooka et al., Archive of Toxicology 96:1975-1987, 2022).
Tox21 Assay Protocol Summary:
The p53RE-bla cells were dispensed at 4,000cells/3ul/well in 1536-well black-clear bottom plates. After the assay plates were incubated at 37 C, 5% CO2 incubator for 5 hours, 23 nL of compounds dissolved in DMSO, positive controls or DMSO only was transferred to the assay plate. Following compound addition, 3 uL of human liver microsomes (XenoTech, Kansas City, KS) at final concentration of 0.5 mg/mL and 1uL of B-Nicotinamide adenine dinucleotide 2'-phosphate (NADPH) at final concentration of 0.5 mg/mL were transferred to the assay plate. The plates were incubated at 37 C for 16 hours. 1 uL of LiveBLAzer detection mixture was added to each well and the plates were incubated at room temperature in the dark for 2 h. Fluorescence intensity at 460 and 530 nm emission and 405 nm excitation were measured by an Envision plate reader. For cell viability readout that measures cytotoxicity, 4 ul/well of CellTiter-Glo reagent was added into the assay plates using a Flying Reagent Dispenser. After 30 min incubation at room temperature, the luminescence intensity in the plates was measured using a ViewLux plate reader.
In the case of `Fc1c(F)c(F)c(Br)c(F)c1F`, the “activity change, negative = cytotoxicity” value was -3.58% (inactive). In the case of `COc1cc(S(N)(=O)=O)cc(C(=O)O)c1OC`, the “activity change, negative = cytotoxicity” value was 1.48% [at 30.3 µM] (inactive). For `CCCCc1ncc(/C=C(\Cc2cccs2)C(=O)O)n1Cc1ccc(C(=O)O)cc1`, the “activity change, negative = cytotoxicity” value was -4.13% [at 30.3 µM] (inactive). In the case of `CC1=C(C=O)C(C)(C)CC=C1`, the “activity change, negative = cytotoxicity” value was 3.69% (inactive). With `O=C(O)CCS` the “activity change, negative = cytotoxicity” value was -7.43% (inactive). In the case of `CC(C)(C)NC[C@H](O)COc1nsnc1N1CCOCC1`, the Potency was “inactive”. In the case of `CC(C)c1ccccc1O`, the “activity change, negative = cytotoxicity” value was -2.43% (inactive). For `O=C1OC[C@H](Cc2cccc(O)c2)[C@H]1Cc1cccc(O)c1`, the “activity change, negative = cytotoxicity” value was 4.75% [at 30.3 µM] (inactive). For `CC(C)(c1ccccc1)c1ccc(Nc2ccc(C(C)(C)c3ccccc3)cc2)cc1`, the Potency was “inactive”. For `C=CC(C)CCC=C(C)C` (stereo not given), the “activity change, negative = cytotoxicity” value was -15.5% (inactive). With `CC(COCCO)OCCO` (stereo not given) the “activity change, negative = cytotoxicity” value was 5.01% (inactive). For `CCCCCC=O`, the Potency was “inactive”. With `Cc1ccc(C(C)C)cc1O` the “activity change, negative = cytotoxicity” value was -6.45% (inactive). In the case of `CCCCCCCC(=O)OCCCCCC`, the “activity change, negative = cytotoxicity” value was 4.07% (inactive). With `CCCCN=C(N)N=C(N)N` the “activity change, negative = cytotoxicity” value was 0.119% [at 30.3 µM] (inactive). In the case of `C[N+](C)(C)CC(O)CCl` (stereo not given), the “activity change, negative = cytotoxicity” value was -4.64% (inactive). For `CCCCCCCCCCCCCCCC`, the “activity change, negative = cytotoxicity” value was -0.797% (inactive). For `CCCOCCC`, the “activity change, negative = cytotoxicity” value was -1.69% (inactive). In the case of `C=C(c1ccc(C(=O)O)cc1)c1cc2c(cc1C)C(C)(C)CCC2(C)C`, the Potency was 20.4 µM (active) and inactive. In the case of `CC(C)=CCCC(C)CC=O` (stereo not given), the “activity change, negative = cytotoxicity” value was 17.6% (inactive). With `CC(C)OC=O` the Potency was “inactive”. In the case of `CC(=O)c1ccc(O)c(C(N)=O)c1`, the “activity change, negative = cytotoxicity” value was 1.12% [at 30.3 µM] (inactive). In the case of `CNCCS(=O)(=O)O`, the “activity change, negative = cytotoxicity” value was -0.125% (inactive). In the case of `CC(C)(C)NC(N)=O`, the “activity change, negative = cytotoxicity” value was 3.38% (inactive). With `O=C(O)CCCCCC(=O)O` the “activity change, negative = cytotoxicity” value was -1.02% (inactive). In the case of `CCCCOC(=O)[C@H](C)O`, the “activity change, negative = cytotoxicity” value was -6.09% (inactive). With `CCOC(=O)n1ccn(C)c1=S` the Potency was “inactive”. For `CCCOC(C)=O`, the “activity change, negative = cytotoxicity” value was -7.38% (inactive). In the case of `CC(=O)CC(C)=O`, the “activity change, negative = cytotoxicity” value was 9% (inactive). In the case of `COc1ccc2cccc(CCNC(C)=O)c2c1`, the “activity change, negative = cytotoxicity” value was 1.75% [at 30.3 µM] (inactive). With `NC(=Nc1ccccc1)Nc1ccccc1` the “activity change, negative = cytotoxicity” value was 24% [at 30.3 µM] (inactive). For `O=C1CCC(=O)O1`, the “activity change, negative = cytotoxicity” value was -9.33% (inactive). With `CC(=O)O[C@@H]1C[C@@H]2CC[C@@]1(C)C2(C)C` the “activity change, negative = cytotoxicity” value was 3.3% (inactive). In the case of `O=[N+]([O-])c1ccccc1Nc1ccccc1`, the “activity change, negative = cytotoxicity” value was 1.74% (inactive). With `CCCCC(CC)COC(C)=O` (stereo not given) the Potency was “inactive”. With `Cc1ccc(C(C)c2ccc(C)c(C)c2)cc1C` the “activity change, negative = cytotoxicity” value was 6.48% (inactive). With `Cc1cc(O)cc(C)c1Cl` the Potency was “inactive”. With `Cc1ncc(CSSCc2cnc(C)c(O)c2CO)c(CO)c1O` the “activity change, negative = cytotoxicity” value was -8.53% [at 30.3 µM] (inactive). In the case of `CCCCOCCCC`, the “activity change, negative = cytotoxicity” value was 14.5% (inactive). For `C1CCC(SSC2CCCCC2)CC1`, the “activity change, negative = cytotoxicity” value was -6.69% (inactive).
